Test results as given in article PMC5913336, “True equilibrium measurement of transcription factor-DNA binding affinities using automated polarization microscopy”.

Each sequence was assayed against T1, Croc (Drosophila melanogaster, UniProt P32027 54-175) (assay: FP; 20 mM Tris-acetate pH 7.0, 50 "nM" NaCl as printed (probably mM), 0.01% Tween 20, 0.1 mM DTT; conventional titration). Conditions: tags: N-GST (pGEX-6P-1, kept); dsDNA, one strand shown.
T1 sequence: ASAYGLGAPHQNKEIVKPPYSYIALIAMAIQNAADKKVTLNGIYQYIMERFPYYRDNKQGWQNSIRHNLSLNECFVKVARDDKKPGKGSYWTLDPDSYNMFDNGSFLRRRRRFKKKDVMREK

| Sequence | binding signal | Kd [nM] |
| --- | --- | --- |
| TTAGATAATTATA | 197 Kd / Kd of best base at the position | – |
| TTAGATAAATTTA | 35.4 Kd / Kd of best base at the position | – |
| TTAGATAAATATA | – | ~0.3 |
| TTAGATAAAAATA | 380 Kd / Kd of best base at the position | – |
| TTAGATTAATATA | 109 Kd / Kd of best base at the position | – |
| TTAGATAACTATA | 387 Kd / Kd of best base at the position | – |
| TTAGCTAAATATA | 38.6 Kd / Kd of best base at the position | – |
| TTATATAAATATA | 2.66 Kd / Kd of best base at the position | – |
| TTAGATACATATA | 93.4 Kd / Kd of best base at the position | – |
| CTAGATAAATATA | 4.3 Kd / Kd of best base at the position | – |
| TTCGATAAATATA | 33 Kd / Kd of best base at the position | – |
| TTGGATAAATATA | 5.64 Kd / Kd of best base at the position | – |
| TTAGATCAATATA | 8.58 Kd / Kd of best base at the position | – |
| TTACATAAATATA | 6.62 Kd / Kd of best base at the position | – |
| TTAGATAAGTATA | 95 Kd / Kd of best base at the position | – |
| TTAGATGAATATA | 2300 Kd / Kd of best base at the position | – |
| GTAGATAAATATA | 13.8 Kd / Kd of best base at the position | – |
| TTAGGTAAATATA | 3.08 Kd / Kd of best base at the position | – |
| TTAGATATATATA | 164 Kd / Kd of best base at the position | – |
| TTAGATAAATATT | 1.02 Kd / Kd of best base at the position | – |

| Sequence | binding signal | Kd [nM] |
| --- | --- | --- |
| TTAGATAAATACA | 1.16 Kd / Kd of best base at the position | – |
| TTAGACAAATATA | 16.3 Kd / Kd of best base at the position | – |
| TCAGATAAATATA | 51.8 Kd / Kd of best base at the position | – |
| TTAGATAGATATA | 1160 Kd / Kd of best base at the position | – |
| TTAGATAAACATA | 1.86 Kd / Kd of best base at the position | – |
| TAAGATAAATATA | 7.76 Kd / Kd of best base at the position | – |
| TTAGAAAAATATA | 7.44 Kd / Kd of best base at the position | – |
| ATAGATAAATATA | 9.22 Kd / Kd of best base at the position | – |
| TTAAATAAATATA | 1.66 Kd / Kd of best base at the position | – |
| TTAGAGAAATATA | 48.4 Kd / Kd of best base at the position | – |
| TTAGATAAATGTA | 79 Kd / Kd of best base at the position | – |
| TTAGTTAAATATA | 43.2 Kd / Kd of best base at the position | – |
| TTAGATAAATCTA | 46 Kd / Kd of best base at the position | – |
| TGAGATAAATATA | 76.4 Kd / Kd of best base at the position | – |
| TTAGATAAATATC | 2.74 Kd / Kd of best base at the position | – |
| TTAGATAAATAAA | 2.04 Kd / Kd of best base at the position | – |
| TTAGATAAATATG | 17.4 Kd / Kd of best base at the position | – |
| TTAGATAAATAGA | 5.76 Kd / Kd of best base at the position | – |
| TTTGATAAATATA | 15.4 Kd / Kd of best base at the position | – |
